# Records with an inconclusive call do not appear. The source made the active and inactive calls. Unless noted, calls follow the shape of the full dose curve.
# Legend:
# [1] = target: Glucocorticoid receptor (Homo sapiens) (UniProt P04150); experiment: qHTS assay for small molecule agonists of glucocorticoid receptor signaling (AID 588532; active = well fitted curve in the direction sought with a large enough effect in the signal ratio, with a control signal flat; the % refers to the signal ratio;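 also: 100% = dexamethasone at 0.1 µM and 0% = DMSO only wells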); details: HeLa MMTV-bla, beta-lactamase ratio, agonist, 18 h; activation: stronger effect = higher value, percent of dexamethasone control, DMSO zero
# In short: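 Titration series, up to 92 uM, applied to GRE-bla HeLa cells for 18 h at 37 C. Detection by CCF4 FRET substrate after 2 h at RT.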
# [2] = target: Peroxisome proliferator-activated receptor delta (Homo sapiens) (UniProt Q03181); experiment: qHTS assay for small molecule agonists of peroxisome proliferator-activated receptor delta signaling (AID 588534);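 also: 0% = DMSO basal wells and 100% = positive control agonist at 10 µM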
# In short: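 Fluorescence from CCF4 substrate cleavage by beta-lactamase reporter, read 2 hrs at RT, measured agonist activity. Compounds were tested with 18 hrs exposure at 37 C. Concentration-response data fitted to Hill equation.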
# [3] = qHTS assay for small molecule antagonists of peroxisome proliferator-activated receptor delta signaling (AID 588535; active = well fitted inhibition curve with a large enough effect in the signal ratio, with a control signal flat, not every such curve was filed as active; the % refers to the signal ratio;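 as to max response: cells co-treated with a PPAR-delta agonist as stimulator during compound exposure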); details: HEK293T PPARd-UAS-bla, beta-lactamase FRET ratio, 18 h; 460 nm channel
# In short: (§1)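 Reporter: UAS-bla under PPAR-delta response element, HEK293T host. Medium: 2% charcoal/dextran FBS. Dosing: titration, 18 hrs, 37 C. Detection: CCF4, 2 hrs RT, 405 ex/460 and 530 em.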
# [4] = target: Peroxisome proliferator-activated receptor delta (Homo sapiens) (UniProt Q03181); experiment: as above
# In short: as §1
# [5] = target: Peroxisome proliferator-activated receptor gamma (Homo sapiens) (UniProt P37231); experiment: qHTS assay for small molecule agonists of peroxisome proliferator-activated receptor gamma signaling (AID 588536; active = well fitted curve in the direction sought with a large enough effect in the signal ratio, with a control signal flat, not every such curve was filed as active; the % refers to the signal ratio;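 also: 0% = DMSO basal wells and 100% = rosiglitazone at 2 µM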)
# In short: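 Test agents, titrated, stimulated HEK293 UAS-bla cells overnight (16 h, 37 C). Substrate CCF4 was then added for two hours at room temperature before fluorescence reading.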
# [6] = target: Peroxisome proliferator-activated receptor gamma (Homo sapiens) (UniProt P37231); experiment: qHTS assay for small molecule antagonists of peroxisome proliferator-activated receptor gamma signaling (AID 588537; active = well fitted inhibition curve with a large enough effect in the signal ratio, with a control signal flat, not every such curve was filed as active; the % refers to the signal ratio;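 also: reporter cells co-stimulated with 50 nM rosiglitazone agonist during compound treatment; % of control where 0% means no effect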)
# In short: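 We seeded GeneBLAzer HEK293 reporter cells at 3000 per well, allowed 6-6.5 h attachment at 37 C, then co-treated with test compound titrations and 50 nM rosiglitazone overnight (16 h). Inhibition was quantified from 460/530 nm emission ratios.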
# [7] = target: Vitamin D3 receptor (Homo sapiens) (UniProt P11473); experiment: qHTS assay for small molecule antagonists of vitamin D receptor signaling (AID 588541);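 also: receptor activated by calcitriol during compound treatment; series mostly up to about 77 µM; % is scaled to controls: 0 for no effect and ±100 for the full control effect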
# In short: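 VDR-UAS-bla HEK293T cells (2000/well, 2% charcoal-stripped FBS) were treated with titrated compounds plus 1-alpha,25-dihydroxyvitamin D3 (50 nM or 3 nM final) for 16 h at 37 C. CCF4 beta-lactamase fluorescence was read; Hill fits gave IC50.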
# [8] = target: Vitamin D3 receptor (Homo sapiens) (UniProt P11473); experiment: qHTS assay for small molecule agonists of vitamin D receptor signaling (AID 588543);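 also: 0% = DMSO basal and 100% = reference agonist control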
# In short: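 VDR-UAS-bla HEK293T cells, 2000/well, 2% charcoal-stripped FBS; compound titration 16 h at 37 C; CCF4 beta-lactamase ratio read. Normalized to 50 nM 1-alpha,25-dihydroxyvitamin D3 (100%) and DMSO; Hill fit gives EC50, efficacy.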
# [9] = target: Retinoic acid receptor RXR-alpha (Homo sapiens) (UniProt P19793); experiment: qHTS assay for small molecule agonists of retinoid X receptor alpha signaling (AID 588544);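 also: 0% = DMSO basal wells and 100% = reference agonist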
# [10] = target: Thyroid hormone receptor beta (Homo sapiens) (UniProt P10828); experiment: qHTS assay for small molecule agonists of thyroid hormone receptor beta signaling (AID 588545);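 also: 0% = DMSO only and 100% = 10 nM T3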
# In short: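 TR-UAS-bla-GripTite HEK 293 cells in medium with 2% charcoal/dextran FBS, 0.1 mM NEAA and 1 mM sodium pyruvate were treated with titrated compounds for 18 hrs at 37 C. Beta-lactamase reporter was read with CCF4 dye (ex 405, em 460/530 nm); EC50 from Hill fits.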
# [11] = qHTS assay for small molecule antagonists of retinoid X receptor alpha signaling (AID 588546; active = well fitted inhibition curve with a large enough effect in the signal ratio, with a control signal flat, not every such curve was filed as active; the % refers to the signal ratio; also: potency is read from the fitted curve at half-maximal effect;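 as to max response: cells stimulated with 9-cis-retinoic acid as agonist; % is scaled to controls: 0 for no effect and ±100 for the full control effect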); details: HEK293T RXRa-UAS-bla, beta-lactamase ratio, antagonist mode; measured here: W530 green channel, cytotoxicity proxy
# In short: (§2)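 Beta-lactamase reporter inhibition, read as CCF4 fluorescence ratio (ex 405, em 460/530 nm) after 2 h at RT. HEK293T UAS-bla cells, 2500/well, were stimulated with 9-cis-RA at 500 or 100 nM final alongside test compound for 18 h at 37 C.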
# [12] = target: Retinoic acid receptor RXR-alpha (Homo sapiens) (UniProt P19793); experiment: as above; details: HEK293T RXRa-UAS-bla, beta-lactamase ratio, antagonist mode
# In short: as §2
# [13] = qHTS assay for small molecule activators of the p53 signaling pathway (AID 651743; active = well fitted activation curve with a large enough effect in the signal ratio, not every such curve was filed as active; the % refers to the signal ratio; also: potency is read from the fitted curve at half-maximal effect; as to activation: series mostly up to about 92 µM; % of control where 0% means no effect); details: HCT-116 p53RE-bla, beta-lactamase FRET ratio, 16 h; activation: stronger effect = higher value
# In short: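 Cell-based beta-lactamase reporter (p53 response elements, HCT-116 background). After a 5-hour preincubation, cells received compound for 16 hours at 37 C; substrate development ran 2 hours at room temperature.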
# [14] = qHTS assay for environmental chemicals that activate the Aryl hydrocarbon Receptor (AhR) signaling pathway (AID 651777; active = well fitted curve in the direction sought with a large enough effect; an effect the other way counts as inactive or inconclusive; also: nearly all actives have a fitted effect of over 15% in size; also: potency is read from the fitted curve at half-maximal effect; as to activation: % of control where 0% means no effect); details: 1A2-DRE human hepatoma cells, luciferase, 24 h; activation: stronger effect = higher value
# In short: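 Measured luciferase activity, read 30 min after One-Glo addition at room temperature, from human hepatoma cells bearing a dioxin response element–CYP1A2 promoter reporter and exposed to compound for 24 hr at 37 C.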
# [15] = target: Peroxisome proliferator-activated receptor alpha (Homo sapiens) (UniProt Q07869); experiment: qHTS assay for small molecule agonists of the peroxisome proliferator-activated receptor alpha (PPARalpha) signaling pathway (AID 651778; active = well fitted curve in the direction sought with a large enough effect; an effect the other way counts as inactive or inconclusive; also: % of control where 0% means no effect); details: PathHunter PPARalpha complementation, chemiluminescence, 6 h; max response: stronger effect = higher value
# In short: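 Cells plated at 2,000/well and held overnight at 37 C, 5% CO2, then compound added by pin tool for 6 hr; after PathHunter detection reagent and 60 min at room temperature, chemiluminescence from enzyme complementation was read.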
# [16] = qHTS assay for small molecule agonists of the antioxidant response element (ARE) signaling pathway measured by Nrf2-dependant transcriptional activity (AID 720636; active = well fitted curve in the direction sought with a large enough effect in the repeat runs; an effect the other way counts as inactive or inconclusive;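 also: HepG2 cells with an ARE-driven luciferase reporter; % of control where 0% means no effect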)
# In short: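 In HepG2 cells engineered with an Nrf2-responsive luciferase gene, ARE induction was quantified as luminescence after 16 hr compound treatment at 37 C.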
# [17] = qHTS assay for small molecule agonists of the antioxidant response element (ARE) signaling pathway measured by Nrf2-dependant transcriptional activity - cell viability counter screen (AID 720653; active = well fitted curve in the direction sought with a large enough effect in the repeat runs; an effect the other way counts as inactive or inconclusive; also: % is scaled to controls: 0 for no effect and ±100 for the full control effect); details: ARE-bla HepG2 viability, CellTiter-Glo ATP luminescence, 16 h; max response: stronger effect = lower value
# In short: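 ARE-bla HepG2 cells (2,000/well) rested 5 hrs at 37C/5% CO2, then exposed to compounds in DMSO for 16 hrs. Viability was read in the same wells as intracellular ATP by luminescence, 30 min at room temperature after reagent addition.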
# [18] = qHTS assay for cell viability of HEK293 cells (AID 743288; active = well fitted curve in the direction sought with a large enough effect; an effect the other way counts as inactive or inconclusive; also: % is scaled to controls: 0 for no effect and ±100 for the full control effect; nearly all actives have a fitted effect of over 50% in size); details: ATP luminescence (CellTiter-Glo), 18 h; max response: stronger effect = lower value
# In short: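 Parental HEK293 cells, 2,000 per well, preincubated at least 5 h at 37 C, then exposed to compounds in DMSO for 18 h at 37 C. Viability by CellTiter-Glo ATP luminescence after 30 min at room temperature.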
# [19] = qHTS assay for cell viability of the p53RE-bla HCT-116 cell line (AID 743292; active = well fitted curve in the direction sought with a large enough effect; an effect the other way counts as inactive or inconclusive; also: % is scaled to controls: 0 for no effect and ±100 for the full control effect; nearly all actives have a fitted effect of over 55% in size)
# In short: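 Intracellular ATP of p53RE-bla HCT-116 cells measured by luciferase luminescence following 16 h compound incubation at 37 C; DMSO-only wells served as vehicle controls.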
# [20] = target: Nuclear receptor subfamily 1 group I member 2 (Rattus norvegicus) (UniProt Q9R1A7); experiment: qHTS assay for small molecule activators of the rat pregnane X receptor (rPXR) signaling pathway (AID 651751; call rule not given here; also: 0% is about no effect); details: rPXR reporter cells, luciferase (One-Glo), 24 h
# Nuclear receptor subfamily 1 group I member 2 (Rattus norvegicus), sequence (Q9R1A7 whole entry, looked up): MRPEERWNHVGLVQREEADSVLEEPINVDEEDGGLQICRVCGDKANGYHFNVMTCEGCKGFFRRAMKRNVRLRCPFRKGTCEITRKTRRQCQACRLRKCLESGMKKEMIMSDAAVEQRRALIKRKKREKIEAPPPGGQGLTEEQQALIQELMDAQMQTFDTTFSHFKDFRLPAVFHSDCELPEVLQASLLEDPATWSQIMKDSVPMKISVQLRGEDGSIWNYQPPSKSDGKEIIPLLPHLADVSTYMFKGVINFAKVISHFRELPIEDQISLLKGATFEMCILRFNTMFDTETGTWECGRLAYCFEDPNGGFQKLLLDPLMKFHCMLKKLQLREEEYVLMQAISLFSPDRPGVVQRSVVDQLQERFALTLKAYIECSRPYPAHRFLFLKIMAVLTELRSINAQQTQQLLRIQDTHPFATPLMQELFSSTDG
# Peroxisome proliferator-activated receptor alpha (Homo sapiens), sequence (Q07869 whole entry, looked up): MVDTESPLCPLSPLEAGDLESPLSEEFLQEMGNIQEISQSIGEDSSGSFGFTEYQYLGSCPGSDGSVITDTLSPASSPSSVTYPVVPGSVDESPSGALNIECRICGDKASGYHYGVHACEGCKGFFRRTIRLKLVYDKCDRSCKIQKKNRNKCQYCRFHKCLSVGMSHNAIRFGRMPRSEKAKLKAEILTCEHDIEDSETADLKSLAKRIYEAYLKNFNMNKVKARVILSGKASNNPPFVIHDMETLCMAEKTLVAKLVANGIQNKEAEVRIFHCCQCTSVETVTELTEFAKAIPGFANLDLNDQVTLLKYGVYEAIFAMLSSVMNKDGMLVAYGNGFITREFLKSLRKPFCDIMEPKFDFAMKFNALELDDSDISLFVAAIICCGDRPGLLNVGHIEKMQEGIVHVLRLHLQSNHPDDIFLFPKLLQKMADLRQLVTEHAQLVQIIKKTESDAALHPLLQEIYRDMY
# Retinoic acid receptor RXR-alpha (Homo sapiens), sequence (P19793 whole entry, looked up): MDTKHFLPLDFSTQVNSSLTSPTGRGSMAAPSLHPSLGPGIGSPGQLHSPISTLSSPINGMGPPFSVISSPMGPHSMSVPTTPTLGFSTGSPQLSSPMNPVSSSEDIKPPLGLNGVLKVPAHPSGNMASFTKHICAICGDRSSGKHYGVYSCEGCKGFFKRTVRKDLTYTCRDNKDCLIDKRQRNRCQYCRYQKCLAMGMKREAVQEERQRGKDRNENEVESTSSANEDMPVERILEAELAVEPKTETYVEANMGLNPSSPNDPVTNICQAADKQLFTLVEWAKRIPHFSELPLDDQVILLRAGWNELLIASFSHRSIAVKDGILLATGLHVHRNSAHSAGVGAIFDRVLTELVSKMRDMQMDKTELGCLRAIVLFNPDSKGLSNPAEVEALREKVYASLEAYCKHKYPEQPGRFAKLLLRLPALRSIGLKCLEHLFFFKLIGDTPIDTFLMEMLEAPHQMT
# Peroxisome proliferator-activated receptor gamma (Homo sapiens), sequence (P37231 whole entry, looked up): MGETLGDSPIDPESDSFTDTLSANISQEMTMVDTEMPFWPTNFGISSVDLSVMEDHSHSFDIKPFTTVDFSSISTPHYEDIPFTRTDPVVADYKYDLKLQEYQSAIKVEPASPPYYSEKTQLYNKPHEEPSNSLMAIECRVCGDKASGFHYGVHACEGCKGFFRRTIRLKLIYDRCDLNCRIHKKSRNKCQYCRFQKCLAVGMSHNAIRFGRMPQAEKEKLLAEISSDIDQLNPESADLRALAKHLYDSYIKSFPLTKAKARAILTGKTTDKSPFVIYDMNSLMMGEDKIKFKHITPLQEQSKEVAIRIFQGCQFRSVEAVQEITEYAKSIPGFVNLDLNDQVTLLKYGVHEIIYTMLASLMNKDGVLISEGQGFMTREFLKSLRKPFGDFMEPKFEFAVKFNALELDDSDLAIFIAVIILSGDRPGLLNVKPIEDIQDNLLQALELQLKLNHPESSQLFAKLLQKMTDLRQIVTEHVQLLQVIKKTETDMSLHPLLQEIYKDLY
# Thyroid hormone receptor beta (Homo sapiens), sequence (P10828 whole entry, looked up): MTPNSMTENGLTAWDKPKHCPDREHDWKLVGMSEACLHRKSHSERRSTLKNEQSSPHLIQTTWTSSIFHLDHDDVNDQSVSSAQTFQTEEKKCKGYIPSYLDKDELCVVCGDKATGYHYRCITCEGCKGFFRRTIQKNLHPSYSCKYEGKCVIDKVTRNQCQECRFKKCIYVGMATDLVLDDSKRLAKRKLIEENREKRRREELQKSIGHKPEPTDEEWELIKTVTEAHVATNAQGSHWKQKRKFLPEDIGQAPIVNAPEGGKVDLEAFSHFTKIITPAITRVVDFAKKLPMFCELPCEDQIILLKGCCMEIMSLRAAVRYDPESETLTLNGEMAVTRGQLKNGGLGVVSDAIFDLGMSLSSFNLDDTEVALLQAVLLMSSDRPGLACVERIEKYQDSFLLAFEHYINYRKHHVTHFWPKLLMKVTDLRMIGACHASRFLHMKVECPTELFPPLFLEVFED
# Peroxisome proliferator-activated receptor delta (Homo sapiens), sequence (Q03181 whole entry, looked up): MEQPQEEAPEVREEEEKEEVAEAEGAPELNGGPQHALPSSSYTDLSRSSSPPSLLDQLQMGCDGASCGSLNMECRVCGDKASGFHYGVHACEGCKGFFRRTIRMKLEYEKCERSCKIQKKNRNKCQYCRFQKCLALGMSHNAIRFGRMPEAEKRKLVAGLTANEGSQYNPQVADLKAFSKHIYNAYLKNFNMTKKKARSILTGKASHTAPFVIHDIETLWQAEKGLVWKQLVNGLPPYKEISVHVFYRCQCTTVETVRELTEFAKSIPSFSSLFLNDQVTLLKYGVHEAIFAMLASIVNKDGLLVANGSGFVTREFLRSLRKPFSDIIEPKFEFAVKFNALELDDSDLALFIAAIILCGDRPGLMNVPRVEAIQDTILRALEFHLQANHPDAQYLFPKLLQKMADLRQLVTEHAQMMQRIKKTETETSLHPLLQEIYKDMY
# Glucocorticoid receptor (Homo sapiens), sequence (P04150 whole entry, looked up): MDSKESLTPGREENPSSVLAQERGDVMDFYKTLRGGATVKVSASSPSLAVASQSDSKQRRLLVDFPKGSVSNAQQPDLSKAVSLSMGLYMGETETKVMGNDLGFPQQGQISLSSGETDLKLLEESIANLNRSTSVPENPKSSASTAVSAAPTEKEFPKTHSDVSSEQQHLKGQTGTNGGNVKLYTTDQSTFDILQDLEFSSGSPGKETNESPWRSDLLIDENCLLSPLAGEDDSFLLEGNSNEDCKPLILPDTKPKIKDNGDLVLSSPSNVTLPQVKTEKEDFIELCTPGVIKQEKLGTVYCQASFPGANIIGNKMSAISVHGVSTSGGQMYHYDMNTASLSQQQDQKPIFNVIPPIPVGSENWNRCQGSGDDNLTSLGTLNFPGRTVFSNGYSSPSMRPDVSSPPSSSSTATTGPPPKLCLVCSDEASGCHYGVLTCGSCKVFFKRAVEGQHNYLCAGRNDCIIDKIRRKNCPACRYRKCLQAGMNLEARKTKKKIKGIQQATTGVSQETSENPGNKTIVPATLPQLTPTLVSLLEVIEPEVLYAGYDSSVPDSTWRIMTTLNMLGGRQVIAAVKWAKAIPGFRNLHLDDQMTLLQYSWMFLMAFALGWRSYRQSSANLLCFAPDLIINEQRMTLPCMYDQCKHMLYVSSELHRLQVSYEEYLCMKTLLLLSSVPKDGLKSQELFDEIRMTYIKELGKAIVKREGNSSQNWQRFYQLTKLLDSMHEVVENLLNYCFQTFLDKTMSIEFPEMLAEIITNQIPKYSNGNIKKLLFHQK
# Vitamin D3 receptor (Homo sapiens), sequence (P11473 whole entry, looked up): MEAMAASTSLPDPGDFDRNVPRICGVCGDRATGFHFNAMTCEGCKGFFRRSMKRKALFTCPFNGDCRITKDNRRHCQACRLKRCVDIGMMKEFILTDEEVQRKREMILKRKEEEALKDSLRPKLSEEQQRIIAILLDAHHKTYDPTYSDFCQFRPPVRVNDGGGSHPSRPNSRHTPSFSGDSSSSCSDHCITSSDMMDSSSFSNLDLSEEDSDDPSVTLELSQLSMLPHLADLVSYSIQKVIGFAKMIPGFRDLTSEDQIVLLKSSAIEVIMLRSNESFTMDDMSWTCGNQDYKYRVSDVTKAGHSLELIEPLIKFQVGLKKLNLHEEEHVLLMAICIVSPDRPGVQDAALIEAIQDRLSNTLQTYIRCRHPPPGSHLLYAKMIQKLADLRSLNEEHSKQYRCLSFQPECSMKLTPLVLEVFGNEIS
smiles,measurement,setting,value
O=S(=O)(c1ccc(O)cc1)c1ccc(O)cc1,activation,[1],-0.412% (inactive)
same,outcome,[2],inactive
same,max response,[3],45.2%
same,Potency,[4],inactive
same,Potency,[5],inactive
same,Potency,[6],inactive
same,Potency,[7],inactive
same,outcome,[8],inactive
same,Potency,[9],inactive
same,Potency,[10],inactive
same,max response,[11],-5.39%
same,max response,[12],15.4% (inactive)
same,activation,[13],-2.48% (inactive)
same,activation,[14],-1.25% (inactive)
same,max response,[15],-4.37% (inactive)
same,Potency,[16],inactive
same,max response,[17],-5.42% (inactive)
same,max response,[18],-8.18% (inactive)
same,Potency,[19],inactive
same,max response,[20],-2.78% (inactive)
CCOC(=O)Nc1cccc(OC(=O)Nc2ccccc2)c1,activation,[1],-3.53% (inactive)
same,outcome,[2],inactive
same,max response,[3],9.77%
same,Potency,[4],inactive
same,Potency,[5],inactive
same,Potency,[6],inactive
same,Potency,[7],inactive
same,outcome,[8],inactive
same,Potency,[9],inactive
same,Potency,[10],inactive
same,max response,[11],0.0057%
same,max response,[12],-20.8% (inactive)
same,activation,[13],-3.18% (inactive)
same,Potency,[14],44.7 µM (active)
same,max response,[15],-0.828% (inactive)
same,max response,[18],-5.43% (inactive)
same,Potency,[19],inactive
CC1(c2ccc(Oc3ccccc3)cc2)OC(=O)N(Nc2ccccc2)C1=O (stereo not drawn),outcome,[2],inactive
same,max response,[11],19.6%
same,Potency,[12],31.6 µM (active)
same,Potency,[13],5.01 µM (active)
same,activation,[14],4.76% (inactive)
same,max response,[15],11.6% (inactive)
same,Potency,[16],inactive
same,max response,[17],-28.5% (inactive)
same,max response,[18],-20.8% (inactive)
CCOP(=S)(OCC)Oc1ccc(S(C)=O)cc1 (stereo not drawn),outcome,[2],inactive
same,max response,[3],-64.2%
same,Potency,[4],inactive
same,Potency,[5],inactive
same,Potency,[6],inactive
same,Potency,[7],inactive
same,outcome,[8],inactive
same,Potency,[9],inactive
same,Potency,[10],inactive
same,max response,[11],-3.81%
same,max response,[12],-34.4% (inactive)
same,activation,[14],14.8% (inactive)
same,max response,[15],-1.54% (inactive)
same,Potency,[16],inactive
same,max response,[17],6.57% (inactive)
same,max response,[18],-11.8% (inactive)
same,Potency,[19],inactive
same,max response,[20],7.38% (inactive)
Cc1ccccc1C(=O)Nc1cccc(OC(C)C)c1,activation,[1],2.19% (inactive)
same,outcome,[2],inactive
same,max response,[3],10.6%
same,Potency,[4],inactive
same,Potency,[9],inactive
same,Potency,[10],inactive
same,max response,[11],-1.03%
same,max response,[12],-11.3% (inactive)
same,activation,[13],-3.37% (inactive)
same,max response,[15],-0.819% (inactive)
same,max response,[17],-14.9% (inactive)
same,Potency,[19],inactive
O=P(O)(O)CN(CP(=O)(O)O)CP(=O)(O)O,activation,[1],4.25% (inactive)
same,outcome,[2],inactive
same,max response,[3],1.59%
same,Potency,[4],inactive
same,Potency,[5],inactive
same,Potency,[6],inactive
same,Potency,[7],inactive
same,Potency,[10],inactive
same,max response,[11],-13.3%
same,max response,[12],-32% (inactive)
same,activation,[13],-5.96% (inactive)
same,activation,[14],0.682% (inactive)
same,max response,[15],4.68% (inactive)
same,Potency,[16],inactive
same,max response,[18],-8.91% (inactive)
same,Potency,[19],inactive
same,max response,[20],-1.66% (inactive)

# From PubChem BioAssay (NCATS)
